The source of these data is PubChem BioAssay (EPA / NIEHS).

What is called AC50 is the midpoint of the concentration-response curve, whichever way the signal moves.

Each structure is given as a SMILES string. Values joined by “and” are separate entries in the source; they are usually repeats but may differ in a detail not shown here. Equal values may be shown once. Inconclusive results are not listed. Active and inactive are the calls of the source. The calls were made as follows, unless noted: active = hit-call score of the fitted dose curve at least 0.9, where 1 is the maximum; inconclusive = response in the unintended direction; inactive = score below 0.9.

For assay [1], the target named is human Phosphodiesterase 10 (PDE10), PDE10A (gene 10846) (UniProt Q9Y233). The assay is described as follows: NVS_ENZ_hPDE10: NovaScreen (NVS) Enzymatic Assay for human Phosphodiesterase 10 (PDE10) (AID 2283195). In a few lines:
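Biochemical single-readout PDE10A assay, cell-free, extracted protein. Compounds first screened at 25 uM in duplicate, hits then titrated to 50 uM max. Activity measured after 1 h; loss-of-signal fitted against DMSO negative control.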

For assay [2], the target named is rat Peripheral-type Benzodiazepine Receptor (PBR), Tspo (gene 24230) (UniProt P16257). In words: NVS_MP_rPBR: NovaScreen (NVS) Membrane Protein Assay for rat Peripheral-type Benzodiazepine Receptor (PBR) (AID 2283335). In a few lines: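 Competitive displacement of specific radioligand from rat kidney membrane PBR, read by filtration and scintillation after 1 h. Compounds first tested at 25 uM in duplicate, then in concentration series; signal loss relative to DMSO.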

Assay [3] concerns the target Bile acid receptor (Homo sapiens) (UniProt Q96RI1). In words: OT_FXR_FXRSRC1_0480: Odyssey Thera (OT) 8-hour HEK293T Protein-Complementation Assay for Farnesoid X receptor/SRC-1 Co-activator (AID 2283383). In a few lines:
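Binding of FXR to coactivator SRC-1 was read as fluorescence from a reconstituted split reporter in HEK293T cells, 8 h after chemical addition. Only increases in signal versus DMSO were fit.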

Assay [4] can be described thus: CEETOX_H295R_OHPREG: CeeTox H295R High-throughput Steroidogenesis Assay for OH-Pregnenolone (OHPREG) (AID 2283434; active = hit-call score of the fitted dose curve at least 0.9, where 1 is the maximum; inactive = score below 0.9). To be noted: actives raise or lower the signal. The procedure, abridged: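 H295R, 10 uM forskolin pre-stim 48 h; test chemical 48 h, 0.1% DMSO final. MTBE extraction, reverse-phase C18 HPLC-ESI+ MS/MS of medium. Gain/loss vs DMSO; viability by MTT in same wells.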

A short description of assay [5]: CEETOX_H295R_OHPROG: CeeTox H295R High-throughput Steroidogenesis Assay for OH-Progesterone (OHPROG) (AID 2283435; active = hit-call score of the fitted dose curve at least 0.9, where 1 is the maximum; inactive = score below 0.9;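 as to AC50: 17alpha-hydroxyprogesterone secreted into medium measured by HPLC-MS/MS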). The conditions noted are these: actives raise or lower the signal. The procedure, abridged: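 Medium steroid levels read by LC-MS/MS after 48 h chemical treatment (0.1% DMSO) of human adrenal H295R cells that had been forskolin-primed (10 uM, 48 h). Gain or loss fitted against DMSO; MTT cytotoxicity checked per well.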

Assay [6] is described as follows: CEETOX_H295R_PROG: CeeTox H295R High-throughput Steroidogenesis Assay for Progesterone (PROG) (AID 2283442; active = hit-call score of the fitted dose curve at least 0.9, where 1 is the maximum; inactive = score below 0.9;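 as to AC50: human H295R adrenal cells primed with 10 µM forskolin before dosing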). To be noted: actives raise or lower the signal. The procedure, abridged:
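H295R human adrenal cells were prestimulated with 10 uM forskolin for 48 h, then exposed to test chemical (0.1% DMSO final) for 48 h. Medium progesterone was MTBE-extracted and quantified by HPLC-MS/MS, with bidirectional fitting against DMSO.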

Assay [7] is described as follows: CEETOX_H295R_11DCORT: CeeTox H295R High-throughput Steroidogenesis Assay for 11-Deoxycortisol (11DCORT) (AID 2283432; active = hit-call score of the fitted dose curve at least 0.9, where 1 is the maximum; inactive = score below 0.9;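 also: 11-deoxycortisol secreted into the medium measured by LC-MS/MS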). To be noted: actives raise or lower the signal. In a few lines:
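Steroidogenesis in human H295R cells: 48 h chemical exposure after forskolin priming, 11-deoxycortisol measured by LC-MS/MS.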

The nature of assay [8]: CEETOX_H295R_CORTIC: CeeTox H295R High-throughput Steroidogenesis Assay for Corticosterone (CORTIC) (AID 2283437; active = hit-call score of the fitted dose curve at least 0.9, where 1 is the maximum; inactive = score below 0.9;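 also: corticosterone secreted into medium quantified by mass spectrometry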). The conditions noted are these: actives raise or lower the signal. The procedure, abridged:
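48 h forskolin (10 uM) prestim, then 48 h chemical exposure, final DMSO 0.1%. Readout: corticosterone in medium by LC-MS/MS after MTBE extraction. Gain/loss fit vs DMSO; MTT viability in same wells.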

Assay [9] can be described thus: CEETOX_H295R_CORTISOL: CeeTox H295R High-throughput Steroidogenesis Assay for Cortisol (AID 2283438; active = hit-call score of the fitted dose curve at least 0.9, where 1 is the maximum; inactive = score below 0.9;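 also: cortisol secreted into medium quantified by LC-MS/MS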). The conditions noted are these: actives raise or lower the signal. In a few lines: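 Cortisol measured by HPLC-MS/MS after MTBE extraction of medium from H295R cells exposed 48 h to chemical (0.1% DMSO), following 48 h prestimulation with 10 uM forskolin. Viability assessed by MTT in the same wells.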

Assay [10] is described as follows: CEETOX_H295R_DOC: CeeTox H295R High-throughput Steroidogenesis Assay for DOC (AID 2283439; active = hit-call score of the fitted dose curve at least 0.9, where 1 is the maximum; inactive = score below 0.9). To be noted: actives raise or lower the signal. In a few lines: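 11-Deoxycorticosterone quantified in medium by MTBE extraction and HPLC-MS/MS after 48 h chemical exposure (0.1% DMSO) of forskolin-primed (10 uM, 48 h) H295R cells. Same-well MTT viability; data fitted bidirectionally against DMSO.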

Assay [11] deals with Nucleoli Translocation, AR (gene 367) (UniProt P10275). In words: UPITT_HCI_U2OS_AR_TIF2_Nucleoli_Antagonist: University of Pittsburgh U2OS Androgen Receptor-Transcriptional Intermediary Factor 2 (AR-TIF2) Antagonism High Content Imaging Assay for Nucleoli Translocation (AID 2283997). The procedure, abridged: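 Compounds are added at 20 uM final concentration in 0.2% DMSO to U2OS cells carrying AR-RFP and TIF2-GFP fusions. Nucleolar AR-RFP fluorescence is then quantified by automated imaging. Antagonism is fitted positively against DHT baseline.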

Assay [12] has as its target Peroxisome proliferator-activated receptor gamma (Homo sapiens) (UniProt P37231). In words: NVS_NR_hPPARg: NovaScreen (NVS) Nuclear Receptor Binding Assay for human Peroxisome Proliferator-activated Receptor gamma (PPARg) (AID 2283370). In a few lines: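 Cell-free binding to extracted PPARg protein, read by fluorescence polarization 2 h after dosing; loss of signal relative to DMSO baseline marks displacement. Primary screen in duplicate at 25 uM, actives retested in concentration series.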

In assay [13] the test system is Thyroperoxidase (TPO), gene 54314. The assay is described as follows: CCTE_Simmons_AUR_rTPO: CCTE's Amplex UltraRed Assay for Thyroperoxidase (TPO) Inhibition, Simmons Lab (AID 2283662).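 Also: potency for loss of signal meaning inhibition of peroxidase activity.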 The procedure, abridged:
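Endpoint is decreased Amplex UltraRed fluorescence after a 30-min, 37C reaction of rat thyroid microsomes with 300 uM H2O2. Eight test concentrations (5 nM–87.5 uM final) in 0.5% DMSO, three biological replicates each.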

Assay [14] can be described thus: CCTE_Simmons_CellTiterGLO_HEK293T: Viability Assessment in CCTE's Assays for Thyroperoxidase (TPO) Inhibition, Simmons Lab (AID 2283665).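 As to AC50: cells exposed to compound for 24 h before readout; actives reduce ATP signal below DMSO vehicle meaning cytotoxicity.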 In a few lines:
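Luciferase-coupled ATP content after 24 h exposure gives viability; 8-point series from 5 nM to 87.5 uM final in 0.5% DMSO. Human HEK293T cells, 1% FBS medium, three biological replicates, dichlone positive control.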
On the technique in general: In ATP-based viability assays light output follows the ATP content of the culture.

The target of assay [15] is Luciferin 4-monooxygenase (Photinus pyralis) (UniProt P08659). In words: CCTE_Simmons_QuantiLum_inhib_2: CCTE's Firefly Luciferase Inhibition Assay, Simmons Lab (AID 2283767). The procedure, abridged:
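Eight test concentrations, 5 nM up to 87.5 uM final, preincubated 30min at 37C in the dark with purified luciferase (0.5% DMSO final). Detection reagent (150uM D-luciferin, 147uM dATP, 75uM CoA, pH 7.8) injected per well before kinetic luminescence read; three replicates.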

For assay [16], the system named is Sodium/Iodide Symporter (NIS), SLC5A5 (gene 6528). The assay is described as follows: CPHEA_Stoker_NIS_Inhibition_RAIU: CPHEA's Radioactive Iodide Uptake (RAIU) Assay for Sodium/Iodide Symporter (NIS) Inhibition, Stoker and Laws Labs (AID 2283841). The procedure, abridged:
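Test chemicals, six concentrations from 0.001 to 100uM in 0.5% DMSO, were co-incubated with carrier-free 125I (final 329pM) on hNIS-HEK293T-EPA monolayers in pH 7.4 HEPES-buffered HBSS. Plates stood 2 hours at room temperature, then were washed cold and counted.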

Assay [17] is described as follows: CPHEA_Stoker_NIS_Cytotoxicity: Cytotoxicity Assessment for CPHEA's Radioactive Iodide Uptake (RAIU) Assay for Sodium/Iodide Symporter (NIS) Inhibition, Stoker and Laws Labs (AID 2283897). In a few lines: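 Viability in hNIS-HEK293T-EPA cells is scored as a drop in luciferase-detected ATP following 2-hour room-temperature exposure (0.001–100uM; triplicate wells, three cell passages), with DMSO as negative control.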

Assay [18] concerns the target Peroxisome proliferator-activated receptor gamma (Homo sapiens) (UniProt P37231). The assay is described as follows: OT_PPARg_PPARgSRC1_0480: Odyssey Thera (OT) 8-hour Protein-Complementation Assay for Peroxisome Proliferator-activated Receptor Gamma / SRC-1 Co-activator (AID 2283387).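 Also: nuclear to cytoplasmic split Venus YFP fluorescence ratio reporting PPARg SRC-1 interaction.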 The procedure, abridged:
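Split-YFP (IFP1/IFP2) PPARg/SRC-1 reporter, HEK293T, 37 °C, 5% CO2; 8 h compound; formaldehyde fix + Draq5; high-content imaging, N/C ratio, ≥350 cells/image, positive direction vs DMSO.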

Assay [19] can be described thus: CCTE_Padilla_ZF_Score.General: CCTE's 144 Hour Post-fertilization zebrafish Assay Score for General Malformation, Padilla Lab (AID 2284411; active = hit-call score of the fitted dose curve at least 0.9, where 1 is the maximum; inactive = score below 0.9). The procedure, abridged: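 Malformation, death and hatching were scored at 6 dpf by two blinded observers under a stereo microscope. Embryos were dosed singly from 6-8 hpf in sealed plates of 10% Hanks' at 26C and rinsed on 5 dpf; DMSO baseline.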

In assay [20] the target is Nuclear receptor subfamily 1 group I member 2 (Homo sapiens) (UniProt O75469). The assay is described as follows: NVS_NR_hPXR: NovaScreen (NVS) Nuclear Receptor Binding Assay for human Pregnane X Receptor (PXR) (AID 2283365).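 Also: a drop in FRET signal versus DMSO baseline means the compound binds.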 The procedure, abridged: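 Cell-free binding assay with extracted human PXR protein, read by TR-FRET 2 h after dosing; loss of signal relative to DMSO baseline indicates binding. Primary screen at 25 uM in duplicate, actives retested in concentration series.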
Nuclear receptor subfamily 1 group I member 2 (Homo sapiens), sequence (O75469 whole entry, looked up): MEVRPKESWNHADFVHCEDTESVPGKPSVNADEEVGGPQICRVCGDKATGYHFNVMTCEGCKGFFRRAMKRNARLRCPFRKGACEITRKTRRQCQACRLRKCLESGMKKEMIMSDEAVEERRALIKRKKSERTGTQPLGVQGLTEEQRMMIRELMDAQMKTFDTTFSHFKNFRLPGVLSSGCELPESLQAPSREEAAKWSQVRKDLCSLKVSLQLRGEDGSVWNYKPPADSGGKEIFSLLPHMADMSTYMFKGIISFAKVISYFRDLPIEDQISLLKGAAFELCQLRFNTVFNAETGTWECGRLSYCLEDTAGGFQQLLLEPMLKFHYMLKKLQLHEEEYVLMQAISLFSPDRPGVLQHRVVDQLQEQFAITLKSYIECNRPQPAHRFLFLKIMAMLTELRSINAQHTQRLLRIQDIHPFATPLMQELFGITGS

Nucleoli Translocation, AR (gene 367), sequence (P10275 whole entry, looked up, the tested form may be a part): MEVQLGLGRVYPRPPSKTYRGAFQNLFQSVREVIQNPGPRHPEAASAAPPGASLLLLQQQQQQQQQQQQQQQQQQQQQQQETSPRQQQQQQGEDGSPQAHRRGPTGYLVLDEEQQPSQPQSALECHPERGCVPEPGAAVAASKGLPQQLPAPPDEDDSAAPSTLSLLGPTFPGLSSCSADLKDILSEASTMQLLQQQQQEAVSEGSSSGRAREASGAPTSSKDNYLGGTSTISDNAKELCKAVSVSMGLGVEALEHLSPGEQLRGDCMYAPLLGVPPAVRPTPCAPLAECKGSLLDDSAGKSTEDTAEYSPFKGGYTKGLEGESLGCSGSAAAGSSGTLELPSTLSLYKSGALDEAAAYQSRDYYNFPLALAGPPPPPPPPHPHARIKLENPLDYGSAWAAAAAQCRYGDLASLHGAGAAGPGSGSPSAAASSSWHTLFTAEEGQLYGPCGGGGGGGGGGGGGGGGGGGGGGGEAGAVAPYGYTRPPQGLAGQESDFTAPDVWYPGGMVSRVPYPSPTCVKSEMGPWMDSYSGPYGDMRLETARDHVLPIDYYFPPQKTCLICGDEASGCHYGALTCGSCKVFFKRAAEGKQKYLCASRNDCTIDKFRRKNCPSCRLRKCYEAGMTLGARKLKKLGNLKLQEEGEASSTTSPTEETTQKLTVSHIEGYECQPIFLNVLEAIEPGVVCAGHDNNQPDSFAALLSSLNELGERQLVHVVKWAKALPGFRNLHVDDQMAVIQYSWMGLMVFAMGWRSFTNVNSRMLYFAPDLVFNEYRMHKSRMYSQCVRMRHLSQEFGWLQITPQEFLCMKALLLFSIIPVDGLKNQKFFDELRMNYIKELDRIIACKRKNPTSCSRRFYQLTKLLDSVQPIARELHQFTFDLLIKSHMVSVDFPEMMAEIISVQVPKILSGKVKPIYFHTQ
Bile acid receptor (Homo sapiens), sequence (Q96RI1 whole entry, looked up): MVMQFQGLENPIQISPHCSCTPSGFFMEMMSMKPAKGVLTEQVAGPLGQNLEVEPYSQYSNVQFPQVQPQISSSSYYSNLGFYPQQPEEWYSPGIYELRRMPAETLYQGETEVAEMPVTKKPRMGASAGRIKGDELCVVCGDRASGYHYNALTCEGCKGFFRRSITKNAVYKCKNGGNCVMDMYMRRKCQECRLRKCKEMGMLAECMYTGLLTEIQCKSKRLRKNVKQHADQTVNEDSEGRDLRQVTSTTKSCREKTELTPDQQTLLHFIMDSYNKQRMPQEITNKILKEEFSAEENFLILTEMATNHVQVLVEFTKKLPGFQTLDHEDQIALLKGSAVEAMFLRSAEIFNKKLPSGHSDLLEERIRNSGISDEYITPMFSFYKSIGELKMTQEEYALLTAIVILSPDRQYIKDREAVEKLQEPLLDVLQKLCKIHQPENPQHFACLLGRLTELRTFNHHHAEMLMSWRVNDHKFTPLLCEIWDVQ
rat Peripheral-type Benzodiazepine Receptor (PBR), Tspo (gene 24230), sequence (P16257 whole entry, looked up): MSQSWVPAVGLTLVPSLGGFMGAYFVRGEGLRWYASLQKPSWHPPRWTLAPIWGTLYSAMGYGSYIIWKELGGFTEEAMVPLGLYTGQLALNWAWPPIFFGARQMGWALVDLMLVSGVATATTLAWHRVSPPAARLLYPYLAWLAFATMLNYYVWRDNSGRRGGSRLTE
Luciferin 4-monooxygenase (Photinus pyralis), sequence (P08659 whole entry, looked up): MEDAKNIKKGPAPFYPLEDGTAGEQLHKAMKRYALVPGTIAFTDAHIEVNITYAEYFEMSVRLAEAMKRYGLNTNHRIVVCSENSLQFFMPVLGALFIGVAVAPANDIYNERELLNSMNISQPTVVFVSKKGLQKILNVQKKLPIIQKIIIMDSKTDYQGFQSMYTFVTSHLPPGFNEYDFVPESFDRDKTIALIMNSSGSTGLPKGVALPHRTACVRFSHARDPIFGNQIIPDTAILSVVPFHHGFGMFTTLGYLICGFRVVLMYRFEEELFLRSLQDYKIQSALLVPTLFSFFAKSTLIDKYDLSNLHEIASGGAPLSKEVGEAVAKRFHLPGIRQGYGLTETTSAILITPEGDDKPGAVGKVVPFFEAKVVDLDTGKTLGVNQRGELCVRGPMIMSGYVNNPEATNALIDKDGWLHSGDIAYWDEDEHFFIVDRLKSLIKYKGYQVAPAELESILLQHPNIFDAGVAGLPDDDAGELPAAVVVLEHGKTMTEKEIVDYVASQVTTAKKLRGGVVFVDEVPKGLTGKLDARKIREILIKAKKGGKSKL
human Phosphodiesterase 10 (PDE10), PDE10A (gene 10846), sequence (Q9Y233 whole entry, looked up): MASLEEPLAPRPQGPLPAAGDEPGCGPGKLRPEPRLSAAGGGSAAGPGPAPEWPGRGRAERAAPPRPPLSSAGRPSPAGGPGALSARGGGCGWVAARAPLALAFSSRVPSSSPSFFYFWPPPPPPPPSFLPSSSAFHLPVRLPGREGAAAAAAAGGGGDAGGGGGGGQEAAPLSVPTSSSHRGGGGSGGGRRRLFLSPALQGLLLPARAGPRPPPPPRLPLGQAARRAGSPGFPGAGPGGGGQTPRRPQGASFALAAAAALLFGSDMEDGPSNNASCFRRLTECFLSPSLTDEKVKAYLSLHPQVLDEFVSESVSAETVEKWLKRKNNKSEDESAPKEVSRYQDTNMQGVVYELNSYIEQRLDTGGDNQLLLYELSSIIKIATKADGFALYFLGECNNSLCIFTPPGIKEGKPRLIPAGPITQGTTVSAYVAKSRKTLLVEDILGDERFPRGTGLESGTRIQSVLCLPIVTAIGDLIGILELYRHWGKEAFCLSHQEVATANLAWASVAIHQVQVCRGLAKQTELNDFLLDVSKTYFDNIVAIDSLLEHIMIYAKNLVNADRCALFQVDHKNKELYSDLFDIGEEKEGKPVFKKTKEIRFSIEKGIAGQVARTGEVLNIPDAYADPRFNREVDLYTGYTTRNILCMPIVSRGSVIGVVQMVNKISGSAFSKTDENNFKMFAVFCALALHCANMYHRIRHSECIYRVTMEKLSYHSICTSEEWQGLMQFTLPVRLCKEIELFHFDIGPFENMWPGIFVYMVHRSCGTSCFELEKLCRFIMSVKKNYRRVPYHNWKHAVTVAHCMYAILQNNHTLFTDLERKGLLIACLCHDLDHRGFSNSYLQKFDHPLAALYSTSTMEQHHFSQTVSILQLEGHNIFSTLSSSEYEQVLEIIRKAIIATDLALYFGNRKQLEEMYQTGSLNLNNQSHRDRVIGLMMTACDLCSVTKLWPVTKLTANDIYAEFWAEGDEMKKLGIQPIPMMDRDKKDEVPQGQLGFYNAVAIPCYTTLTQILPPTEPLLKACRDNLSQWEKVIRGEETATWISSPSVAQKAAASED
Peroxisome proliferator-activated receptor gamma (Homo sapiens), sequence (P37231 whole entry, looked up): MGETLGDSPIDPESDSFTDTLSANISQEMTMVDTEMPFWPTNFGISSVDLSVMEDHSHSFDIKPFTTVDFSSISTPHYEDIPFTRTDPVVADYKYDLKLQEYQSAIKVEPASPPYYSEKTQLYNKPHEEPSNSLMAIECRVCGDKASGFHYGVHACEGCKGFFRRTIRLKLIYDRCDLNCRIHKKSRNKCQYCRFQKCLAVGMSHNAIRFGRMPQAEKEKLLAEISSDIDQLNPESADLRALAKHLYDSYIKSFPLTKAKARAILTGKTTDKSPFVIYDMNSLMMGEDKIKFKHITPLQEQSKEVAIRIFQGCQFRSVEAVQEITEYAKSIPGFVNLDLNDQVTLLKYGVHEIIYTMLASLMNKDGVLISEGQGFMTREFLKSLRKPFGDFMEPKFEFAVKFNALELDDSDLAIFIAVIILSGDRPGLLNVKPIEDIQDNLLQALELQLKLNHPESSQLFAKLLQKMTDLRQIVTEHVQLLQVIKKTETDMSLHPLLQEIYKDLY

As to `CC(C)C(=O)Cl`, the compound was called inactive in assay [1].

As for `CCOP(=O)(OCC)Oc1ccc([N+](=O)[O-])cc1`, the result in assay [2], in [3], in assay [4], in [5] and in assay [6] was inactive.

Regarding `CNC(=O)Oc1cc(C)c(SC)c(C)c1`, the concentration at half-maximal activity (AC50) was 11.7 µM (active) in assay [2]; 39.5 µM (active) in assay [7]; 21.2 µM (active) in assay [8]; 65.1 µM (active) in assay [6]; 24 µM (active) and 26.6 µM (active) in assay [11]. Moreover, the call in assay [4], in [5], in assay [9] and in [10] was inactive.

`CC1(C)[C@H](C(=O)O[C@H](C#N)c2cccc(Oc3ccccc3)c2)[C@@H]1C=C(Br)Br`: the AC50 in assay [2] is 15 µM (active). The outcome in [11] was inactive.

As to `COc1cc(OC)nc(Oc2cccc(Oc3nc(OC)cc(OC)n3)c2C(=O)O)n1`, the compound was called inactive in [12], in assay [3], in assay [14], in [15] and in [11]. Also, the concentration at half-maximal activity (AC50) in [13] was 34.9 µM (active).

Consider `Nc1ccc(Cl)c(Cl)c1`, for which the compound was classed as inactive in assay [4] and in [15]. The AC50 is 33.3 µM (active) in [5], 10.7 µM (active) in assay [6], 1.16 µM (active) in assay [13] and 2.18 µM (active) in [14].

Regarding `O=[N+]([O-])O`, the result in assay [16] and in assay [17] was inactive.

Regarding `Nc1cc(Cl)cc(Cl)c1`, the AC50 in assay [13] was 17.1 µM (active). For the same compound, the result in assay [14] and in assay [15] was inactive.

Consider `c1ccc2c(c1)CCCC2`, for which the result in assay [3], in assay [18] and in [11] was inactive.

For the compound `O=C1C(Cl)=C(Cl)C(=O)C(Cl)=C1Cl`, the call in assay [19] was inactive.

For `O=C(CCl)c1ccccc1`, the half-maximal activity concentration (AC50) in assay [13] and in assay [14] was 43.8 µM (active) each time. The outcome in [15], in [16] and in assay [17] was inactive.

For the compound `CCOC(=O)COc1ccc(Cl)cc1Cl`, the outcome in assay [20] was inactive.

Consider `Oc1ccc(Cl)cc1`, for which, in assay [20], the result was inactive.

With `COCC(=O)N(c1c(C)cccc1C)N1CCOC1=O`, the result in assay [1] was inactive.

Regarding `C=CC(=O)OC`, the compound was classed as inactive in assay [1].
